Here are results for 37 compounds from PubChem BioAssay (Tox21).

Test [1] deals with Acetylcholinesterase (Homo sapiens) (UniProt P22303). Briefly: Acetylcholinesterase (AChE) small molecule antagonists: colormetric cell-based qHTS assay (AID 1347395). Further: nearly all actives have a fitted effect of over 30% in size. Further: potency means the concentration at half of the fitted maximal effect. Summed up:
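In this cell-based qHTS, attached SH-SY5Y cells were treated with test chemicals for 30 min, after which acetylthiocholine hydrolysis was followed by DTNB colour development over 90 min at 37 C.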
(In general: In qHTS, concentration-response curves come from the screen itself.)

For test [2] the target is unchanged. Nature of the test: Acetylcholinesterase (AChE) small molecule antagonists: enzyme-based qHTS assay (AID 1347397). Further: nearly all actives have a fitted effect of over 55% in size. Further: potency means the concentration at half of the fitted maximal effect. As to conditions: Potency: AChE enzyme activity inhibition; outcome: AChE enzyme activity inhibition. Summed up:
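Compound or DMSO vehicle was pin-transferred onto recombinant human AChE (50 mU/mL as dispensed) and left 30 min at room temperature. Acetylthiocholine with DTNB then started the reaction, read colorimetrically 10 min later.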

Test [3] shares this target. Briefly: Acetylcholinesterase (AChE) small molecule antagonists: fluorescence cell-based qHTS assay (AID 1347398). Further: nearly all actives have a fitted effect of over 50% in size. As to conditions: Potency: AChE activity; outcome: AChE activity. Summed up: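 Using neuroblastoma SH-SY5Y cells as the enzyme source, test chemicals are preincubated 30 min at 37 C; AChE-driven acetylthiocholine cleavage is then quantified by thiocholine-dependent Thiolite Green fluorescence after 40 min at room temperature.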

The target is the same in test [4]. Briefly: Acetylcholinesterase (AChE) small molecule antagonists: enzyme-based qHTS assay with human liver microsomes (AID 1347399). Further: nearly all actives have a fitted effect of over 60% in size. The note with it: Potency: qHTS inhibition; outcome: qHTS inhibition. Summed up: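 Recombinant human AChE (50 mU/mL in the enzyme mix) and human liver microsomes (0.25 mg/mL final) were preincubated with compound and NADPH (0.25 mg/mL final) for 30 min at 37 C. Acetylthiocholine/DTNB was then added; thiocholine was read colorimetrically after 10 min at room temperature.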

Results filed as inconclusive are left out. Some compounds were tested as several samples or in several runs, with calls that do not always agree. The source made the active and inactive calls. The call rests on the fitted dose curve.
On the % scale 0 is the no-effect control and ±100 the full control effect.

Sequence of Acetylcholinesterase (Homo sapiens) (P22303 whole entry, looked up): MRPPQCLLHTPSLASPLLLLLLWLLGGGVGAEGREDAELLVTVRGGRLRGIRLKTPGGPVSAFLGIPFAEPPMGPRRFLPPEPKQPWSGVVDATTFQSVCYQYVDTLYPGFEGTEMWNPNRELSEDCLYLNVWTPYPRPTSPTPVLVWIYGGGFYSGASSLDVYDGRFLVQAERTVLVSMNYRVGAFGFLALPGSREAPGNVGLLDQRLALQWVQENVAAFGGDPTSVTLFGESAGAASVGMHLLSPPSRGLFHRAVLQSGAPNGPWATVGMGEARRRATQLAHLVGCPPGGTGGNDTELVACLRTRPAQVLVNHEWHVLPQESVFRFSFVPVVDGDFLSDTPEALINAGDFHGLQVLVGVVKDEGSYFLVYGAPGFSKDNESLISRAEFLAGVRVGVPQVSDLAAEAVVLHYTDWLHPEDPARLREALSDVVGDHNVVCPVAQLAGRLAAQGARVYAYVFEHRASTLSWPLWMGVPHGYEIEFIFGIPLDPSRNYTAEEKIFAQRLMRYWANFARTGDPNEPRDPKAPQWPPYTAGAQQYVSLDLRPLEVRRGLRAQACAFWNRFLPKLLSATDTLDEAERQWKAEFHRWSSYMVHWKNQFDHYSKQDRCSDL

On to `NC(N)=NC(N)=NCCc1ccccc1`, for which the Potency result in test [1], in test [2], in test [3] and in test [4] was “inactive” in each case.

Consider `CC(C)(c1cc(Br)c(OCC(Br)CBr)c(Br)c1)c1cc(Br)c(OCC(Br)CBr)c(Br)c1` (stereo not drawn), for which the Potency result in test [1], in test [2], in test [3] and in test [4] was “inactive” throughout.

Take `NC(=O)N1c2ccccc2C=Cc2ccccc21`: the Potency in test [1] is 35.4 µM (active) and inactive. For the same compound, the Potency entry in test [2], in test [3] and in test [4] was “inactive” throughout.

Consider `CCCc1ccc(O)cc1`, for which the Potency result in test [1], in test [2], in test [3] and in test [4] was “inactive” in each case.

With `CCCCCCCCCCCC(=O)OC`, the Potency result in test [1], in test [2], in test [3] and in test [4] was “inactive” throughout.

On to `CCCCCC/C=C/C=O`, for which the Potency result in test [1], in test [2], in test [3] and in test [4] was “inactive” throughout.

As to `C(=C(c1ccccc1)c1ccccc1)c1ccccc1`, the Potency result in test [1], in test [2], in test [3] and in test [4] was “inactive” throughout.

Regarding `O=C(O)c1cccc(C[C@@H]2COc3ccc(OCc4nc5cc(F)ccc5s4)cc3[C@@H]2O)c1`, the Potency result in test [1], in test [2], in test [3] and in test [4] was “inactive” in each case.

For `Cc1ccc2nc(-c3ccc(N)cc3)sc2c1S(=O)(=O)O`, the Potency entry in test [1], in test [2], in test [3] and in test [4] was “inactive” throughout.

For `O=Cc1ccc(Cl)c([N+](=O)[O-])c1`, the Potency in test [1] is 39.9 µM (active). Further, the Potency entry in test [2], in test [3] and in test [4] was “inactive” throughout.

`C=C(C)C(=O)OCCC[Si](OC)(OC)OC`: the Potency result in test [1], in test [2], in test [3] and in test [4] was “inactive” throughout.

Consider `CCn1cc(C(=O)O)c(=O)c2cc(F)c(N3CCNCC3)cc21`, for which the Potency entry in test [1], in test [2], in test [3] and in test [4] was “inactive” in each case.

As to `Nc1ccc(O)cc1`, the Potency result in test [1], in test [2], in test [3] and in test [4] was “inactive” in each case.

With `NC[C@H]1O[C@H](O[C@H]2[C@H](O)[C@@H](O[C@H]3O[C@H](CO)[C@@H](O)[C@H](N)[C@H]3O)[C@H](N)C[C@@H]2N)[C@H](N)[C@@H](O)[C@@H]1O`, the activity, negative = inhibition in test [1] was 1.64% [at 23.6 µM] (inactive). Moreover, the results for the activity change, negative = inhibition in test [2], in test [3] and in test [4] were 0.27% [at 23.6 µM] (inactive), 4.18% [at 23.8 µM] (inactive) and 3.75% [at 23.6 µM] (inactive), respectively.

For the compound `C=CC(=O)OCCCCCC`, the Potency result in test [1], in test [2], in test [3] and in test [4] was “inactive” each time.

On to `CCCCN(CCN(CCCC)C(=O)N1CCOCC1)C(=O)N1CCOCC1`, for which the Potency result in test [1], in test [2], in test [3] and in test [4] was “inactive” each time.

Turning to `O=C1C(c2[nH]c3ccccc3c2O)=Nc2ccccc21`, the Potency result in test [1], in test [2], in test [3] and in test [4] was “inactive” in each case.

Regarding `CCCC1O[C@@H]2C[C@H]3[C@@H]4CCC5=CC(=O)C=C[C@]5(C)[C@H]4[C@@H](O)C[C@]3(C)[C@]2(C(=O)CO)O1` (stereo partly drawn), the Potency entry in test [1], in test [2], in test [3] and in test [4] was “inactive” each time.

For `NC(=O)C1(N2CCCCC2)CCN(CCCC(=O)c2ccc(F)cc2)CC1`, the Potency result in test [1], in test [2], in test [3] and in test [4] was “inactive” in each case.

Take `COC(=O)CCCCC(=O)OC`: the Potency entry in test [1], in test [2], in test [3] and in test [4] was “inactive” in each case.

As to `c1ccc2c(c1)c1cccc3ccc4cccc2c4c31`, the Potency result in test [1], in test [2], in test [3] and in test [4] was “inactive” each time.

Consider `CC(C)[C@H](N)C(=O)OCCOCn1cnc2c(=O)[nH]c(N)nc21`, for which the Potency entry in test [1], in test [2], in test [3] and in test [4] was “inactive” in each case.

On to `CCc1cc(Cc2cc(CC)cc(C(C)(C)C)c2O)c(O)c(C(C)(C)C)c1`, for which the Potency entry in test [1], in test [2], in test [3] and in test [4] was “inactive” in each case.

In the case of `Cc1oc(-c2ccccc2)nc1CCOc1ccc(C[C@H](Nc2ccccc2C(=O)c2ccccc2)C(=O)O)cc1`, the Potency result in test [1], in test [3] and in test [4] was “inactive” in each case. Moreover, in test [2], the Potency was 56.4 µM (active).

In the case of `COC(=O)c1cc(Cl)ccc1NS(=O)(=O)C(F)(F)F`, the Potency result in test [1], in test [2], in test [3] and in test [4] was “inactive” each time.

Consider `CCCCCCCCCCCC(=O)OCC(O)CO` (stereo not drawn), for which the Potency result in test [1], in test [2], in test [3] and in test [4] was “inactive” each time.

As to `CC1(C)O[C@@H]2C[C@H]3[C@@H]4C[C@H](F)C5=CC(=O)CC[C@]5(C)[C@H]4[C@@H](O)C[C@]3(C)[C@]2(C(=O)CO)O1`, the Potency result in test [1], in test [2], in test [3] and in test [4] was “inactive” each time.

For the compound `Fc1ccc([C@@H]2CCNC[C@H]2COc2ccc3c(c2)OCO3)cc1`, the Potency entry in test [1], in test [2], in test [3] and in test [4] was “inactive” each time.

On to `CCCCCCCCOc1ccc(C(=O)O)cc1`, for which the Potency result in test [1], in test [2], in test [3] and in test [4] was “inactive” each time.

In the case of `Cc1occc1S`, the Potency entry in test [1], in test [2], in test [3] and in test [4] was “inactive” each time.

Consider `CC(C)N(c1ccccc1)C(C)C`, for which the Potency entry in test [1], in test [2], in test [3] and in test [4] was “inactive” in each case.

Turning to `O=C(O)c1ccccc1S`, the Potency result in test [1], in test [2], in test [3] and in test [4] was “inactive” each time.

For `CCC(C)COC(C)=O` (stereo not drawn), the Potency entry in test [1], in test [2], in test [3] and in test [4] was “inactive” each time.

Turning to `CCCCCC(=O)O[C@]1(C(C)=O)CC[C@H]2[C@@H]3CCC4=CC(=O)CC[C@]4(C)[C@H]3CC[C@@]21C`, the Potency result in test [1], in test [2], in test [3] and in test [4] was “inactive” throughout.

Take `CC1=CC(=O)CC(C)(C)C1(O)/C=C/C(C)=C\C(=O)O` (stereo not drawn): the Potency result in test [1], in test [2], in test [3] and in test [4] was “inactive” each time.

With `OC[C@@H](O)[C@@H](O)[C@H](O)[C@@H](O)CO`, the Potency entry in test [1], in test [2], in test [3] and in test [4] was “inactive” in each case.

On to `Cc1cccc(C(=O)O)c1[N+](=O)[O-]`, for which the Potency result in test [1], in test [2], in test [3] and in test [4] was “inactive” each time.
